PubChem BioAssay AID1159580 (chemical genetic matrix, 2015)
Screen size: about 5,500 compounds; about 2,000 (36%) were called active. Roughly 18% stayed inconclusive and do not appear here. No stated cut-off is given here; in the data, active means normalized growth mostly below about 0.91 (no sharp cut-off); inconclusive means no clear call, values can overlap the other calls; inactive means mostly above about 0.92. Some of the results follow.

Assay: chemical genetic growth profiling, strain panel (AID 1159580);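 further: tested at 20 µM; growth read once vehicle control cultures reached saturation at 30 °C; 1 = growth at the plate median or of vehicle wells; lower values mean less growth of the strain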
Details: S. cerevisiae deletion strains, growth OD
[1] = locus YDL101C, strain DUN1, hits give low values
[2] = locus YHR030C, strain SLT2, hits give low values

Measured: normalized growth

O=C(Oc1ccc(F)cc1)c1cccs1
inactive: locus YAL013W, strain DEP1, hits give low values 1.01 | locus YBR229C, strain ROT2, hits give low values 1.01 | [1] 1.03 | locus YDR150W, strain NUM1, hits give low values 0.941 | locus YEL061C, strain CIN8, hits give low values 1 | locus YGR078C, strain PAC10, hits give low values 1.01 | [2] 0.987 | locus YHR087W, strain rtc3, hits give low values 0.992 | locus YJR043C, strain POL32, hits give low values 1.03 | locus YJR075W, strain HOC1, hits give low values 0.986 | locus YLR039C, strain RIC1, hits give low values 1.05 | locus YLR058C, strain SHM2 (second series), hits give low values 0.995 | locus YLR085C, strain ARP6, hits give low values 0.992 | locus YLR262C, strain YPT6, hits give low values 0.967 | locus YML094W, strain GIM5, hits give low values 0.989 | locus YMR219W, strain ESC1, hits give low values 0.993 | locus YMR263W, strain SAP30, hits give low values 0.966 | locus YNL153C, strain GIM3, hits give low values 1.02 | locus YNL298W, strain CLA4 (second series), hits give low values 1.03 | locus YNL322C, strain KRE1, hits give low values 1 | locus YNR030W, strain Alg12, hits give low values 1.02 | locus YPL055C, strain LGE1, hits give low values 0.91 | locus YPL241C, strain CIN2, hits give low values 1 | locus YPR135W, strain CTF4, hits give low values 1.01

O=C(Oc1ccc(C2SCCS2)cc1)c1cccs1
inactive: locus YAR019C, strain CDC15, hits give low values 1 | locus YBL105C, strain PKC1, hits give low values 1.01 | locus YBR135W, strain CKS1, hits give low values 0.997 | locus YBR136W, strain MEC1, hits give low values 1.01 | locus YBR160W, strain CDC28, hits give low values 1 | locus YDL017W, strain CDC7, hits give low values 0.999 | locus YDL028C, strain MPS1, hits give low values 0.993 | [1] 1.01 | locus YDL108W, strain KIN28, hits give low values 0.996 | locus YDL132W, strain cdc53, hits give low values 0.995 | locus YDL214C, strain PRR2, hits give low values 0.775 | locus YDR052C, strain DBF4, hits give low values 1.01 | locus YDR054C, strain cdc34, hits give low values 1 | locus YDR226W, strain ADK1, hits give low values 1 | locus YDR477W, strain SNF1, hits give low values 0.818 | locus YER123W, strain YCK3, hits give low values 0.812 | locus YER133W, strain GLC7, hits give low values 0.834 | locus YFL009W, strain cdc4, hits give low values 1 | locus YFL029C, strain CAK1, hits give low values 1.02 | locus YFR003C, strain YPI1, hits give low values 1.01 | locus YFR028C, strain CDC14, hits give low values 0.988 | locus YGR040W, strain KSS1, hits give low values 0.869 | locus YGR052W, strain FMP48, hits give low values 0.821 | locus YGR092W, strain DBF2, hits give low values 0.768 | locus YHR079C, strain IRE1, hits give low values 0.678 | locus YHR082C, strain KSP1, hits give low values 0.716 | locus YHR205W, strain SCH9, hits give low values 0.936 | locus YIL147C, strain SLN1, hits give low values 1 | locus YJL095W, strain BCK1, hits give low values 0.572 | locus YJL128C, strain PBS2, hits give low values 0.951 | locus YJL157C, strain FAR1, hits give low values 0.716 | locus YJR016C, strain ILV3, hits give low values 1 | locus YJR066W, strain TOR1 (second series), hits give low values 0.884 | locus YJR066W, strain TOR1, hits give low values 0.684 | locus YKL048C, strain ELM1, hits give low values 0.937 | locus YKL101W, strain HSL1, hits give low values 0.852 | locus YKL193C, strain SDS22, hits give low values 0.997 | locus YKL203C, strain TOR2, hits give low values 0.876 | locus YLR113W, strain HOG1, hits give low values 0.884 | locus YLR133W, strain CKI1, hits give low values 0.896 | locus YLR403W, strain SFP1, hits give low values 0.763 | locus YML070W, strain DAK1, hits give low values 0.726 | locus YMR001C, strain CDC5, hits give low values 1.01 | locus YMR205C, strain PFK2 (second series), hits give low values 0.805 | locus YMR277W, strain FCP1, hits give low values 1 | locus YNL006W, strain LST8, hits give low values 1 | locus YNL020C, strain ARK1, hits give low values 0.829 | locus YNL161W, strain CBK1, hits give low values 1 | locus YNL183C, strain NPR1, hits give low values 0.81 | locus YNL207W, strain RIO2, hits give low values 1 | locus YNL222W, strain SSU72, hits give low values 0.999 | locus YNL307C, strain MCK1 (second series), hits give low values 0.784 | locus YOL078W, strain AVO1, hits give low values 0.997 | locus YOL136C, strain PFK27, hits give low values 0.701 | locus YOR061W, strain CKA2, hits give low values 0.737 | locus YOR119C, strain RIO1, hits give low values 0.785 | locus YOR329C, strain SCD5, hits give low values 1.01 | locus YPL031C, strain PHO85, hits give low values 0.697 | locus YPL153C, strain RAD53, hits give low values 0.777 | locus YPL204W, strain HRR25, hits give low values 0.852 | locus YPL209C, strain IPL1, hits give low values 1.01 | locus YPR025C, strain CCL1, hits give low values 0.997 | locus YPR106W, strain ISR1, hits give low values 1.01 | locus YPR111W, strain DBF20, hits give low values 1 | strain NNK1, hits give low values 1.03 | strain TSCII, hits give low values 1.02
active: locus YFR019W, strain FAB1, hits give low values 0.689 | [2] 0.667 | locus YKL067W, strain YNK1, hits give low values 0.684 | locus YOR231W, strain MKK1, hits give low values 0.549 | locus YPL256C, strain CLN2, hits give low values 0.776
